Experimental data published in PubChem BioAssay AID1159580 (chemical genetic matrix, 2015).
Among all 5,500 compounds or so, about 2,000 (36%) were called active. Roughly 18% stayed inconclusive and do not appear here. The list shows a part of the results. A number with no mark means an inactive call. No stated cut-off is given here; in the data, active means normalized growth mostly below about 0.91 (no sharp cut-off); inconclusive means no clear call, values can overlap the other calls; inactive means mostly above about 0.92.

Test: chemical genetic growth profiling, strain panel (AID 1159580);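 further: tested at 20 µM; growth read once vehicle control cultures reached saturation at 30 °C; 1 = growth at the plate median or of vehicle wells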
Conditions: S. cerevisiae deletion strains, growth OD

Structure (SMILES): O=C1c2ccc(O)cc2O[C@H](c2cc(O)c(O)c(O)c2)[C@H]1O
- normalized growth (locus YBR021W, strain FUR4, stronger effect = lower value): 1
- normalized growth (locus YBR229C, strain ROT2, stronger effect = lower value): 0.992
- normalized growth (locus YCL029C, strain bik1, stronger effect = lower value): 1.02
- normalized growth (locus YDL035C, strain GPR1, stronger effect = lower value): 1
- normalized growth (locus YDL074C, strain BRE1, stronger effect = lower value): 0.939
- normalized growth (locus YDL101C, strain DUN1, stronger effect = lower value): 0.93
- normalized growth (locus YDL185W, strain tfp1, stronger effect = lower value): 0.999
- normalized growth (locus YDL192W, strain arf1, stronger effect = lower value): 1.01
- normalized growth (locus YDR101C, strain arx1, stronger effect = lower value): 1
- normalized growth (locus YDR162C, strain NBP2, stronger effect = lower value): 1.03
- normalized growth (locus YDR318W, strain mcm21, stronger effect = lower value): 1
- normalized growth (locus YDR388W, stronger effect = lower value): 1.01
- normalized growth (locus YDR502C, strain sam2, stronger effect = lower value): 1.02
- normalized growth (locus YEL061C, strain CIN8, stronger effect = lower value): 0.999
- normalized growth (locus YER110C, stronger effect = lower value): 1.02
- normalized growth (locus YER155C, strain BEM2, stronger effect = lower value): 1.04
- normalized growth (locus YER167W, strain BCK2, stronger effect = lower value): 1.04
- normalized growth (locus YGL078C, strain dbp3, stronger effect = lower value): 1.01
- normalized growth (locus YGL086W, strain mad1, stronger effect = lower value): 1.01
- normalized growth (locus YGL248W, strain PDE1, stronger effect = lower value): 1
- normalized growth (locus YGR135W, strain pre9, stronger effect = lower value): 1.01
- normalized growth (locus YGR252W, strain gcn5, stronger effect = lower value): 0.972
- normalized growth (locus YHR030C, strain SLT2, stronger effect = lower value): 1.01
- normalized growth (locus YHR079C, strain IRE1 (second series), stronger effect = lower value): 1.02
- normalized growth (locus YHR094C, strain hxt1, stronger effect = lower value): 1.02
- normalized growth (locus YHR129C, strain ARP1, stronger effect = lower value): 0.997
- normalized growth (locus YHR200W, strain rpn10, stronger effect = lower value): 0.982
- normalized growth (locus YIL066C, strain RNR3, stronger effect = lower value): 0.99
- normalized growth (locus YIL073C, strain SPO22, stronger effect = lower value): 1.07
- normalized growth (locus YIL125W, strain kgd1, stronger effect = lower value): 1
- normalized growth (locus YIR030C, strain dcg1, stronger effect = lower value): 1.03
- normalized growth (locus YJL095W, strain BCK1, stronger effect = lower value): 0.884
- normalized growth (locus YJL134W, strain LCB3, stronger effect = lower value): 1.01
- normalized growth (locus YJL168C, strain set2, stronger effect = lower value): 1
- normalized growth (locus YJL187C, strain SWE1 (second series), stronger effect = lower value): 0.853 (active)
- normalized growth (locus YJR043C, strain POL32, stronger effect = lower value): 0.998
- normalized growth (locus YJR075W, strain HOC1, stronger effect = lower value): 1.04
- normalized growth (locus YKL009W, strain mrt4, stronger effect = lower value): 1.06
- normalized growth (locus YKL068W, stronger effect = lower value): 1.02
- normalized growth (locus YKL085W, strain MDH1 (second series), stronger effect = lower value): 1.01
- normalized growth (locus YKL085W, strain MDH1, stronger effect = lower value): 1.01
- normalized growth (locus YKL190W, strain CNB1, stronger effect = lower value): 1.01
- normalized growth (locus YKR001C, strain vps1, stronger effect = lower value): 1
- normalized growth (locus YLR039C, strain RIC1, stronger effect = lower value): 1.04
- normalized growth (locus YLR058C, strain SHM2, stronger effect = lower value): 0.92
- normalized growth (locus YLR102C, strain apc9, stronger effect = lower value): 1.01
- normalized growth (locus YLR262C, strain YPT6, stronger effect = lower value): 1.06
- normalized growth (locus YLR268W, strain sec22, stronger effect = lower value): 1.01
- normalized growth (locus YLR330W, strain CHS5, stronger effect = lower value): 1.03
- normalized growth (locus YLR342W, strain FKS1 (second series), stronger effect = lower value): 0.95
- normalized growth (locus YLR371W, strain rom2, stronger effect = lower value): 0.992
- normalized growth (locus YLR418C, strain cdc73, stronger effect = lower value): 1.01
- normalized growth (locus YML016C, strain PPZ1, stronger effect = lower value): 0.987
- normalized growth (locus YML032C, strain rad52, stronger effect = lower value): 1.06
- normalized growth (locus YML124C, strain tub3, stronger effect = lower value): 1.02
- normalized growth (locus YMR078C, strain ctf18, stronger effect = lower value): 1.03
- normalized growth (locus YMR223W, strain ubp8, stronger effect = lower value): 1.03
- normalized growth (locus YMR307W, strain GAS1, stronger effect = lower value): 1.02
- normalized growth (locus YNL067W, strain RPL9B, stronger effect = lower value): 1.01
- normalized growth (locus YNL153C, strain GIM3, stronger effect = lower value): 0.947
- normalized growth (locus YNL233W, strain BNI4, stronger effect = lower value): 1.02
- normalized growth (locus YNL250W, strain rad50, stronger effect = lower value): 1.01
- normalized growth (locus YNL271C, strain bni1, stronger effect = lower value): 1.01
- normalized growth (locus YNL298W, strain CLA4, stronger effect = lower value): 0.996
- normalized growth (locus YNL307C, strain MCK1, stronger effect = lower value): 1
- normalized growth (locus YNL322C, strain KRE1, stronger effect = lower value): 1.01
- normalized growth (locus YNR052C, strain pop2, stronger effect = lower value): 0.967
- normalized growth (locus YOL012C, strain htz1): 0.815
- normalized growth (locus YOL147C, strain pex11, stronger effect = lower value): 1.01
- normalized growth (locus YOR061W, strain CKA2, stronger effect = lower value): 1
- normalized growth (locus YOR069W, strain VPS5, stronger effect = lower value): 1.01
- normalized growth (locus YOR136W, strain idh2, stronger effect = lower value): 1.05
- normalized growth (locus YOR144C, strain elg1, stronger effect = lower value): 1.02
- normalized growth (locus YOR184W, strain ser1, stronger effect = lower value): 1.02
- normalized growth (locus YOR316C, strain cot1, stronger effect = lower value): 1.01
- normalized growth (locus YPL055C, strain LGE1, stronger effect = lower value): 1.02
- normalized growth (locus YPR119W, strain clb2, stronger effect = lower value): 1
- normalized growth (locus YPR141C, strain kar3, stronger effect = lower value): 1.01
- normalized growth (locus YPR163C, strain tif3, stronger effect = lower value): 1.01
- normalized growth (locus YPR167C, strain met16, stronger effect = lower value): 1.03
- normalized growth (strain wtn01, stronger effect = lower value): 1.01
